Assay outcomes from PubChem.
An excerpt weighted towards active compounds, which were near 2.8% of everything screened.
TGFb inhibitor = qHTS for Inhibitors of TGF-b; HepG2 CAGA-GFP TGF-b/SMAD3 reporter, GFP fluorescence, 18 h; TGF-beta stimulated, 500 pg/mL final; Potency, µM (titrated, usually from 46.1 µM), actives largely listed as inhibitors; actives 1.2% (n = 410,000); further: nearly all actives have a fitted effect of over 65% in size
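First, reporter cells (HEPG2 CAGA-GFP) rested 2 h at 37 degrees C. Next, compounds were pinned in and TGF-beta added to 500 pg/mL final. After 18 h, GFP was imaged per cell and summed per well.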
ATXN2 expr inh = Primary qHTS for Inhibitors of ATXN expression. HEK-293 ATXN2-luciferase reporter, luminescence, 24 h. Potency, µM (top dose mostly 57 µM), most hits filed as inhibitors. actives 0.72% (n = 360,000). AID 1745845, 2022; further: nearly all actives have a fitted effect of over 55% in size
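ATXN2-luciferase reporter cells (luciferase flanked by upstream and downstream ATXN2 gene portions) were treated 24 h at 37 °C with compounds at up to 57 uM. SteadyGlo luminescence gave expression; GF-AFC fluorescence gave viability.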
ATXN viability = Viability Counterscreen for Primary qHTS for Inhibitors of ATXN expression. AID 651635, 2014. actives 0.49% (n = 400,000). S2 cells (HEK-293 line with an ATXN2-luciferase reporter) viability, CellTiter-Fluor protease fluorescence, 24 h. Potency, µM (highest dose often 56.7 µM), most hits filed as cytotoxic; further: nearly all actives have a fitted effect of over 40% in size
HepG2 viability = qHTS for Inhibitors of TGF-b: Cytotox Counterscreen; Potency, µM (top dose mostly 46.1 µM), usual class: cytotoxic; HepG2 CAGA-GFP viability, ATP luminescence, 18 h; actives 0.76% (n = 410,000)
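CellTiter-Glo luminescence gave cytotoxicity after 18 hours at 37 degrees C. The cells were HepG2 CAGA-GFP in 1% FBS DMEM, stimulated with 500 pg/mL TGF-beta after compound addition. %Activity was normalised to no-cell wells (complete cell-killing) and DMSO (no toxicity), and curves were fitted and classified.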
HTT aggregate = qHTS Multiplex Assay to Identify Dual Action Probes in a Cell Model of Huntington: Aggregate Formation (GFP); PC12 HttQ103-GFP aggregates, Acumen cytometry, 40 h; Potency, µM (series often up to 46.1 µM), most hits filed as inhibitors; actives 1.1% (n = 220,000); AID 1688, 2009; further: nearly all actives have a fitted effect of over 60% in size
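Inducible Q103 Huntingtin exon 1–GFP PC12 line, 1500 cells/well in phenol red free DMEM with 5% equine and 5% calf serum. Tebufenozide 100 nM induced expression; compounds titrated; aggregates quantified by cytometry.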
HTT cytoprotect = qHTS Multiplex Assay to Identify Dual Action Probes in a Cell Model of Huntington: Cytoprotection (ATP). PC12 HTT-Q103 induced, cytoprotection, ATP luminescence, 40 h. Potency, µM (titrated, usually from 56.4 µM), hits mostly activators. actives 0.14% (n = 230,000). AID 1471, 2008; further: nearly all actives have a fitted effect of over 45% in size
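Quantitative HTS on tebufenozide-induced (100 nM) PC12 cells expressing HTTQ103 exon 1–GFP; compounds tested as a concentration series; survival measured via cellular ATP.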
Numbers stand for hits; - = inactive; ? = inconclusive; . = no result shown; ! = a repeat was not active; [ ] = remark or other dose. The call rests on the fitted dose curve; in most records, active means well fitted curve in the direction sought with a large enough effect; inconclusive means small, poorly fitted or top-dose-only effect, or another doubt; inactive means no such curve, though single readings can be large; an effect the other way counts as inactive or inconclusive.

SMILES | TGFb inhibitor | ATXN2 expr inh | ATXN viability | HepG2 viability | HTT aggregate | HTT cytoprotect
CC(=O)c1sc(NC(=O)C2(F)C(F)(F)C(F)(F)C(F)(F)C(F)(F)C2(F)F)nc1C | 2.8µM | 6.3µM | ? | - | 1.4µM | -[0.074 µM]
Cc1cccc(-c2[nH]c(C(C)(C)C)nc2-c2ccc3nccnc3c2)n1 | . | 27µM | . | . | . | .
CC(C)(C)OC(=O)COc1cc(OCC(=O)OC(C)(C)C)c2c(=O)cc(-c3ccccc3)oc2c1 | ? | 20µM | 20µM | - | - | -
COc1ccc(/C=C/c2cc[n+](C)c3ccccc23)cc1OC | - | . | . | - | . | .
CN(C)CCOc1ccc2c(c1)C(=O)C(=Cc1ncc([N+](=O)[O-])n1C)C2 | 1.4µM | . | ? | - | . | .
CCn1nc(C)cc1C(=O)Sc1ccc(Cl)cc1Cl | ? | - | - | - | -[9.22 µM] | -[10 µM]
COc1cc(/C=C/C(=O)c2ccc3c(c2)OCO3)cc(OC)c1OC | 18µM | ? | ? | 22µM | . | .
COC(=O)c1ccccc1Nc1ccccc1 | - | - | ? | - | - | -
CCOc1ccc(NS(=O)(=O)c2ccc3[nH]cc(C(=O)NCc4ccccc4)c(=O)c3c2)cc1 | - | - | - | - | . | .
CCCC(=O)Oc1ccc2[nH]c(C(=O)c3cc4ccccc4[nH]3)cc2c1 | - | . | . | - | . | .
O=C(CS(=O)(=O)c1cccc2nsnc12)N1CCN(c2ccccc2F)CC1 | 16µM | - | - | - | . | .
Cc1cccc(NC(=O)C2CC(O)CN2C(=O)OCc2ccccc2)c1 (stereo not drawn) | - | - | - | - | - | -
CC(C)(C)n1ncc2c(=O)n(Cc3cc(F)ccc3Cl)cnc21 | - | . | . | - | . | .
CCCCS(=O)(=O)c1oc(-c2cccs2)nc1S(=O)(=O)c1ccc(F)cc1 | 5.01µM | . | . | 5.62µM | . | .
Cc1ccc([C@H]2C[C@@H](O)[C@H](n3cc(-c4ccc(F)cc4)nn3)CN2C(=O)C2CCCCC2)cc1 | 13µM | ? | . | - | . | .
Cc1ccc(C(=O)n2c(N)nc3ccccc32)cc1 | - | 2.8µM | - | - | -[9.22 µM] | -[10 µM]
Cc1ccc(NS(=O)(=O)c2cc(-c3cnc(C4CC4)o3)ccc2C)cc1Cl | 7.1µM | - | - | 11µM | . | .
COc1cccc(N2C(C(C)=O)=NN(c3ccccc3)C2c2ccc(N3CCOCC3)cc2)c1 (stereo not drawn) | - | - | - | - | 11µM | .
CC(=O)OC[C@@H]1O[C@H](C/C=N\O[C@@H](C)c2cn([C@H]3COC[C@H]3O)nn2)C=C[C@@H]1OC(C)=O | . | . | . | . | . | -[10 µM]
COc1ccc(NC(=O)C(Cl)=C(Cl)Cl)cn1 | - | - | - | - | ? | -[10 µM]
CCN(CCCNC(=O)c1cc2cc3cc(OC)ccc3nc2s1)c1cccc(C)c1 | ? | - | ? | - | . | .
Cc1ccc(C)c(CN2C(=O)c3ccccc3S(=O)(=O)c3ccc(C(=O)NCCCN4CCCC(C)C4)cc32)c1 (stereo not drawn) | . | . | . | 11µM | . | .
CN(CC(=O)NCc1ccccc1)S(=O)(=O)c1cnc[nH]1 | - | - | - | - | 0.63µM | .
CCOC(=O)C(CC)Sc1ccc2nnc(-c3ccc(F)cc3)n2n1 (stereo not drawn) | - | . | . | - | . | .
CCCCC=O | . | . | . | . | . | -
SMILES | TGFb inhibitor | ATXN2 expr inh | ATXN viability | HepG2 viability | HTT aggregate | HTT cytoprotect
O=C(CSc1cccc2cccnc12)Nc1cccc(S(=O)(=O)N2CCOCC2)c1 | - | - | - | - | - | -[10 µM]
COC(=O)[C@@H](NC(=O)O[C@@H]1C(=O)c2ccc(OC)cc2O[C@H]1c1ccc2c(c1)OCO2)C(C)C | . | . | . | . | . | -
CCc1ccc2c(c1)NC(=O)C2(C)Cc1ccc(C(F)(F)F)o1 (stereo not drawn) | ? | ? | ? | - | . | .
Cc1cc(C)nc(S[C@H]2C[C@@H](C(=O)N3CCN(c4ccccc4F)CC3)N(Cc3ccccc3C(F)(F)F)C2)n1 | . | . | - | . | . | .
CC[n+]1ccccc1/C=C/c1ccc(N(C)C)cc1 | ? | ? | ? | - | 2.8µM | -
Cc1nc(SCC(=O)Nc2cccc(Cl)c2)n[nH]1 | - | - | - | - | - | -
CCN(CC)c1ccc(C(=O)N/N=C/c2ccccc2OC(F)F)cc1 | ? | ? | - | - | 10µM | -[10 µM]
CCC[C@@]1(CCc2ccccc2)CC(O)=C([C@H](CC)c2cccc(NS(=O)(=O)c3ccc(C(F)(F)F)cn3)c2)C(=O)O1 | . | . | - | . | . | .
Cc1ccc(N=C2SC(C(=O)Nc3ccc(OC(F)(F)F)cc3)C(N)=C2C(=O)Nc2c(C)cc(C)cc2C)cc1 (stereo not drawn) | 7.1µM | ? | . | 11µM | - | -[10 µM]
